# Screening results as filed in PubChem.
# ADAM10 inh: inhibitors of human ADAM10; recombinant ADAM10, EDANS/DABCYL FRET peptide cleavage, 3 h; inhibition, % at 7 µM; 0.62% of 370,000 active;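 active = inhibition above a per-campaign cutoff equal to the mean of compounds falling between control-based bounds plus 3 SD, cut at about 20% in these data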
# CendR NRP1 mod: alters CendR peptide binding to human NRP-1. inhibition, % at 25 µM. AID 602438. FAM-RPARPAR peptide binding to NRP-1, fluorescence polarization. 0.85% of 360,000 active;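 active = inhibition or corrected inhibition above about 18%, plus a signal ratio from 0.5 to 1.5, limit read from the data, passing the limit was not always enough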
# KLK7 zymogen act: activates the human kallikrein-7 zymogen; P49862; purified proKLK7, EDANS-DABCYL substrate fluorescence; 100% is mature enzyme control, 0% vehicle; activation, % at 7 µM; 0.9% of 370,000 active;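 active = activation above the mean of all tested compounds plus 3 SD, computed per campaign excluding outliers beyond control limits, cut at about 13% in these data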
# ADAM17 inh: ADAM17 inhibition, QFRET primary screen; inhibition, % at 6.95 µM; recombinant ADAM17, EDANS/DABCYL FRET peptide cleavage; 0.83% of 370,000 active; AID 720648; P78536;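 active = inhibition above the mean of compounds lying between control limits plus 3 SD, set per campaign, cut at about 8.5% in these data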
# HGIII-sPLA2 inh: Inhibits HGIII-sPLA2 liposome hydrolysis, primary screen; QFRET BODIPY PC-A2 liposome hydrolysis, fluorescence; inhibition, % at 12.2 µM; 0.56% of 370,000 active; AID 743126;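 active = inhibition above mean plus 3 SD of compounds lying within the high and low control bounds, cut at about 19% in these data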
# ADAM10 confirm: confirmation of inhibitors of human ADAM10. shares compounds with ADAM10 inh. ADAM10 QFRET peptide cleavage, EDANS fluorescence. inhibition, % at 6.95 µM. 1% of 2,100 active;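 active = inhibition above about 20% chosen separately for each screening run, limit read from the data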
# ADAM17 ctr: inhibits human ADAM17 in ADAM10 exosite counter-screen; inhibition, % at 6.95 µM; ADAM17 QFRET peptide cleavage, EDANS fluorescence; 0.5% of 2,100 active; shares compounds with ADAM10 inh;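 active = mean triplicate inhibition above the solvent-only control wells' mean plus 3 SD, cut at about 12% in these data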
# Numbers stand for hits; – = inactive; · = no result given. Rows were chosen to be rich in hits. Some 3.4% of all compounds tested hit in one or more screens of this group.
SMILES,ADAM10 inh,CendR NRP1 mod,KLK7 zymogen act,ADAM17 inh,HGIII-sPLA2 inh,ADAM10 confirm,ADAM17 ctr
COc1ccc(NS(=O)(=O)c2cccc(N3CC(O)=C(c4ccccc4)C3=N)c2)cc1,65.3,–,–,–,–,–,–
O=C(NC1CCCCN(Cc2cccc(C(F)(F)F)c2)C1=O)c1ccc(COc2ccccc2)cc1 (stereo not given),–,·,–,–,–,·,·
Cc1cccc(NC(=O)NCCCN2CCN(c3ccc(F)cc3)CC2)c1,–,·,–,–,–,·,·
CCOC(=O)CSC1=C(C#N)C(c2ccccc2F)C(C(C)=O)=C(C)N1 (stereo not given),–,–,–,–,–,·,·
O=c1[nH]c(=S)[nH]c2nc(-c3ccccc3)cnc12,–,–,–,–,–,·,·
CCc1ccc(N=Nc2ccc(O)c3[nH]cnc23)cc1,23.5,–,–,–,–,–,–
Cc1ccc(-c2cc(C(=O)NN=C/C=C/c3ccco3)[nH]n2)cc1C,20.0,·,–,–,–,–,–
COC(=O)C(Cc1cnc(Cl)s1)(C(=O)OC)c1ccc(C(F)(F)F)cc1[N+](=O)[O-],20,–,–,–,–,–,–
NC(=O)C(c1ccc(Cl)cc1)c1ccc(Sc2ccc(Cl)cc2)nn1 (stereo not given),23,–,–,–,–,–,–
COC(=O)C1=C(C)NC(C)=C(C(=O)OCC2CCCO2)C1c1ccc(Cl)c([N+](=O)[O-])c1 (stereo not given),25.8,–,–,–,–,–,–
C=CCC[C@@H](Cc1ccc(F)cc1)C(=O)OC[C@@H](NC(=O)[C@@H](CC=C)CC(=O)N[C@@H](CO)Cc1ccccc1)C(C)(C)C,20.6,–,–,–,–,–,–
Nc1cc(=O)n(Cc2ccccc2)c(=O)n1-c1ccc(F)cc1,–,–,–,–,–,·,·
CN(C(=O)c1ccc(NC(=O)Cc2ccc(NC(=O)C3CCCN(S(=O)(=O)c4cccc([N+](=O)[O-])c4)C3)cc2)cc1)C1CCCC1 (stereo not given),23.1,–,–,–,–,–,–
CCNC(=O)N(C)[C@H]1C[C@H]2c3[nH]c4c(-c5cccc(C)c5)cccc4c3CCN2C(=O)[C@H]1[C@H](C)O,–,·,–,–,–,·,·
COc1ccc(/C=N/Nc2cc(N3CCCC3)nc(N3CCCC3)n2)cc1,64.7,–,–,–,–,–,–
O=C(NNC(=O)c1sc2ccccc2c1Cl)Nc1ccc(Cl)cc1,19.8,–,–,–,–,–,–
CC(=O)c1ccc(-c2cccc3nccn23)cc1,–,–,–,–,–,·,·
Cc1ccc(NC(=S)Nc2ccc(F)cc2)c(C)c1,20.8,–,–,–,–,–,–
CCCC(C)C(=O)NC1CCCCN(C)C1=O (stereo not given),–,·,–,–,–,·,·
C=CCC[C@H](Cc1ccc(F)cc1)C(=O)OC[C@@H](Cc1c[nH]c2ccccc12)NC(=O)[C@H](CC=C)CC(=O)NCCO,20.7,–,–,–,–,–,–
Cc1cccc(NC(=O)c2ccc(C3SCC(=O)N3CCc3ccccc3)cc2)c1C (stereo not given),21.5,–,–,–,–,–,–
COc1ccc(S(=O)(=O)N(CC(=O)Nc2ccc(S(=O)(=O)N3CCOCC3)cc2)c2ccccc2)cc1,24,–,–,–,–,–,–
Nc1ccn([C@@H]2O[C@H](C(=O)NCC(=O)N3CCOCC3)[C@@H](O)[C@H]2O)c(=O)n1,–,·,–,–,–,·,·
COc1ccc(N(C)C(=O)c2oc(=O)c3ccccc3c2-c2ccc(C)cc2)c(OC)c1,22,–,–,–,–,–,–
CCc1ccc(CC2(O)CC(C)N(C)CC2C)cc1 (stereo not given),–,–,–,–,–,·,·
SMILES,ADAM10 inh,CendR NRP1 mod,KLK7 zymogen act,ADAM17 inh,HGIII-sPLA2 inh,ADAM10 confirm,ADAM17 ctr
COC(=O)C1=C(C)N(Cc2ccc(Cl)cc2)C(=S)NC1c1cccc(OC)c1 (stereo not given),21.9,·,–,–,–,–,–
CCCn1c(C(C)Nc2nc(-c3cccc(Br)c3)cs2)nc2ccccc21 (stereo not given),–,–,–,–,–,·,·
CCCC[C@H]1C2CC(OC(=O)Nc3ccccc3C)C(C2)[C@H]2CCCCN21 (stereo not given in full),–,·,–,–,–,·,·
CC(C)NCC(O)c1cc(O)cc(O)c1 (stereo not given),–,–,–,–,–,·,·
Cc1ccc(S(=O)(=O)Nc2ccccc2NS(=O)(=O)c2ccc(C)cc2)cc1,22,–,–,–,–,–,–
CCOc1ccccc1NC(=S)N1C2CCC1CC(NC(=O)NC13CC4CC(CC(C4)C1)C3)C2 (stereo not given),33.4,–,–,–,–,–,–
CC(O)(c1cccc(F)c1)c1nc(-c2cc3ccccc3o2)cs1 (stereo not given),22,–,–,–,–,–,–
COc1ccccc1NS(=O)(=O)c1cccc(NC(=O)Nc2ccc(Cl)cc2)c1,56.0,–,–,25.8,–,–,–
N/C(=N\C(=O)OCc1ccccc1)N(CC#CC1=CCCCC1)CC1CC1,–,·,–,–,–,·,·
COc1ccc(NC(=O)CN(C)C(=O)c2ccc(S(=O)(=O)N3CCOCC3)cc2)cc1,–,–,–,–,–,·,·
COc1cc(OC)nc(NC(C)=O)n1,–,–,–,–,–,·,·
Cc1ccccc1S(=O)(=O)N1C(c2ccc(Cl)c(Cl)c2)CC=C(C(=O)O)C1c1cccc(Br)c1 (stereo not given),20,–,–,–,–,–,–
C=CCC[C@@H](Cc1ccc(F)cc1)C(=O)OC[C@H](Cc1c[nH]c2ccccc12)NC(=O)[C@H](CC=C)CC(=O)NCCO,22.0,–,–,–,–,–,–
CC(=O)N1CCN(C(=O)CN2C(=O)CC(C)(C)S(=O)(=O)c3ccccc32)CC1,–,·,–,–,–,·,·
COc1ccc(N(C)S(=O)(=O)c2cccc(C(=O)Nc3cc(OC)ccc3OC)c2)cc1,20.5,–,–,–,–,–,–
N=c1c2c(n(Cc3ccc(Cl)cc3)c3c1CCC3)CCC2,–,–,–,–,–,·,·
COc1ccccc1N1C(=O)C(Cl)=C(Nc2ccccc2O)C1=O,21.9,–,–,–,–,–,–
CC(C)Cc1ccc(C(C)C(=O)Nc2ccc(O)cc2)cc1 (stereo not given),21,38,–,–,–,–,–
O=[N+]([O-])c1ccc(N=Nc2ccc(O)c3ccccc23)cc1,·,–,·,·,·,·,·
O=S(Cc1ccc(Br)cc1)Cc1nnc(SCc2ccc(Br)cc2)n1-c1ccccc1 (stereo not given),21.9,–,–,–,–,–,–
